# In the library only some 19% were active in any assay of this set; here they are far more common.
# IL1B secr inh = inflammasome signaling inhibition, IL-1 beta readout | THP-1 LPS/ATP IL-1B secretion, AlphaLISA, 16 h; hits give low values | activity change, % at 57.5 µM | hit rate 4.7% among 360,000; in the data active = activity change below about -50%; inconclusive = mostly about -30% to -49%
#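 Secreted IL-1B measured by AlphaLISA bead assay after 16 h compound exposure of THP-1 cells; compounds (final up to 57.5 uM) added 1 h before LPS (250 ng/mL) and ATP (1.25 mM) stimulation; lower signal means less secretion.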
# HT1080 IDH1KD tx = HT-1080 IDH1 knockdown cell toxicity (counter line) | HT-1080 IDH1 knockdown viability, ATP luminescence, 48 h | Potency, µM (doses to about 46.1 µM), without a hit: at the highest dose activity, negative = toxicity, usual class: cytotoxic | hit rate 2% among 360,000 | AID 686971;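 note: potency is the fitted concentration of half-maximal effect; 0% = DMSO wells and -100% = cell-free medium wells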
#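 Luminescent ATP read-out (CellTiter-Glo, 10 min at room temperature) after 48 h compound exposure at 37 °C gave viability of IDH1-knockdown HT-1080 cells. Activity was normalised to DMSO and cell-free wells, then fitted as concentration-response curves.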
# DT40 TDP1 CPT = growth inhibition of DT40 Tdp1-/-;hTDP1 cells with camptothecin (screen for TDP1 inhibitors) | AID 686979 | Potency, µM (highest dose often 46.2 µM), inactives show at the top dose activity change, negative = growth inhibition, actives largely listed as inhibitors | chicken DT40 Tdp1-/-;hTDP1 cells + 20 nM CPT, ATP luminescence, 48 h | hit rate 12% among 420,000; note: potency is the fitted concentration of half-maximal effect; nearly all actives have a fitted effect of over 55% in size
#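 Cell growth measured by CellTiter-Glo luminescence after a minimum 48 h, 37 C compound exposure with 20 nM CPT in Tdp1-knockout DT40 cells stably expressing hTDP1, seeded 400/well; qHTS titration format.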
# TDP1 cell noCPT = qHTS for Inhibitors of human tyrosyl-DNA phosphodiesterase 1 (TDP1): qHTS in cells in absence of CPT; Potency, µM (doses to about 46.2 µM), for the others: at the highest dose activity change, negative = growth inhibition, usual class: inhibitors; hit rate 15% among 420,000; DT40 Tdp1-/- hTDP1 cells, no CPT, ATP luminescence, 48 h; note: potency is the fitted concentration of half-maximal effect; nearly all actives have a fitted effect of over 55% in size
#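 A cellular qHTS used chicken DT40 cells lacking endogenous Tdp1 but carrying stably transfected human TDP1. Compounds were applied without camptothecin, and cell growth kinetics were judged by ATP-dependent luminescence after ≥48 hr.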
# HT1080NT lethal = kills 2HG-producing HT-1080-NT fibrosarcoma cells; HT-1080-NT fibrosarcoma viability, CellTiter-Glo ATP luminescence, 48 h; Potency, µM (series often up to 46.1 µM), for inactives: at the highest dose activity, negative = less viability, actives largely listed as cytotoxic; hit rate 1.6% among 360,000; AID 686970;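 note: NT is the 2HG producing partner of a matched IDH1 knockdown line; potency is the fitted concentration of half-maximal effect; 0% = DMSO-treated cells and -100% = media-only wells without cells; nearly all actives have a fitted effect of over 55% in size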
#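 Viability by CellTiter-Glo luminescence after 48 h compound exposure at 37C of HT-1080-NT cells (750/well, RPMI, 5% FBS). % activity scaled between DMSO wells and medium-only wells, then curve-fitted and categorized by curve class.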
# * marks the source's active call; other numbers are inactive results; i = inactive; ? = inconclusive; . = not tested or not shown; [ ] = remark or other dose. Unless noted, calls come from the whole dose curve; as a rule, active = well fitted curve in the direction sought with a large enough effect; inconclusive = small, poorly fitted or top-dose-only effect, or another doubt; inactive = no such curve, though single readings can be large; an effect the other way counts as inactive or inconclusive. Unless noted, % is set by controls: 0 for no effect and ±100 for the full control effect.
SMILES,IL1B secr inh,HT1080 IDH1KD tx,DT40 TDP1 CPT,TDP1 cell noCPT,HT1080NT lethal
O=C(NC(=S)NNC(=O)c1ccco1)c1ccccc1,102,?,?,16µM*,-25%
Cc1cc(C)cc(N(CCC#N)C(=O)COC(=O)c2ccc(OCc3c(C)noc3C)cc2)c1,24,-2%,-26%,-20%,-4%
OCC1(Cc2ccccc2)CCCN(Cc2cnn(-c3ccccc3)c2)C1 (centres undefined),?,-20%,?,?,-13%
COc1ccc(S(=O)(=O)N2CCOCC2)cc1C(=O)Nc1cc(C)on1,-2,11%,4%,-8%,12%
O=C(COc1ccc2ccccc2c1Br)N1CCCCC1,20,-16%,?,3%,19%
CC1CCN(C(=O)COC(=O)/C=C/c2ccco2)CC1,7,16%,13%,?,9%
O=C(CSc1nnc(-c2ccco2)o1)N1c2ccccc2CCc2ccccc21,-62*,-1%,?,23µM*,-26%
COc1ccc(NC(=O)c2nc(C)c(C3(C)CC(c4cccnc4)=NO3)s2)cc1 (centres undefined),31,6.5µM*,5.8µM*,3.7µM*,?
Cc1ccc(S(=O)(=O)N[C@@H](CO)C(=O)N[C@@H](Cc2ccc(O)cc2)C(=O)O)cc1,-4,22%,0%,2%,21%
Cc1cc(C)n(-c2nc(NC(C)(C)C)nc(NC(C)(C)C)n2)n1,14,4%,2.1µM*,1.8µM*,10%
Cc1nn(-c2ccc(F)cc2)c(Cl)c1/C=C1\C(=O)Nc2ccccc21,0,5.2µM*,6.5µM*,8.2µM*,?
Nc1ncnc2c1ncn2[C@@H]1O[C@H](CO)[C@@H](O)[C@@H]1O,-3,-2%,0.46µM*,0.37µM*,16%
Cc1ccc(NC2(c3nnnn3-c3c(C)cccc3C)CCCCC2)cc1,-5,-13%,?,23µM*,3%
CC(C)c1cccc(C(C)C)c1OC(=O)[C@H]1OC(c2ccc(Br)cc2)=C[C@@H]1c1ccc(Br)cc1,0,?,?,?,?
CCOc1ccc2nc(N3CCCC(C(=O)NCCc4ccc(C)cc4)C3)sc2c1 (centres undefined),.,.,12µM*,15µM*,.
O=C(c1cccc([N+](=O)[O-])c1)N1CCN(c2ccc(Cl)cc2)CC1,-1,10%,21µM*,15µM*,10%
CCNC(=O)C1CCCN(Cc2cc(-c3ccccc3)on2)CC1 (centres undefined),47,20%,-12%,?,0%
COc1cc2nc(/C=C/c3cc(OC)c(OC)c(OC)c3)sc2cc1SC,-26,?,5.8µM*,5.8µM*,?
COc1cccc(CC2(CO)CCCN(Cc3cn[nH]c3-c3cc(C)ccc3C)C2)c1 (centres undefined),?,-23%,?,?,?
COc1cccc(OC)c1C(=O)Nc1ccc(C(=O)c2ccncc2)cc1,5,1%,13µM*,?,7%
Fc1ccc2[nH]c3c(N4CCc5ccccc5C4)ncnc3c2c1,?,2.6µM*,1.8µM*,1.8µM*,10µM*
COCCn1c(=O)c(CCc2ccccc2)nc2cnc(N(C)C)nc21,.,.,10%,-2%,.
COc1ccc(C)cc1NC(=O)CCN1CCN(c2ccccc2F)CC1,6,-8%,?,?,20%
O=C(c1ccc(Cl)cc1)N(Cc1ccco1)C1CCS(=O)(=O)C1 (centres undefined),2,-2%,3%,-6%,8%
N#Cc1cccc(OC(=O)C2CCN(C(=O)c3ccc(F)cc3)CC2)c1,11,2%,-19%,-2%,3%
SMILES,IL1B secr inh,HT1080 IDH1KD tx,DT40 TDP1 CPT,TDP1 cell noCPT,HT1080NT lethal
O=C(O)c1ccc(Cl)c(N2C(=O)Nc3ccccc3N2O)c1,13,17%,1%,6%,13%
Cc1ccccc1OCC(O)Cn1c2ccccc2c2ccccc21 (centres undefined),-85*,?,?,?,?
COc1cccc(CNc2ncnc3sc(C(=O)N4CCOCC4)c(C)c23)c1OC,.,.,-4%[9.04 µM],1%,.
CCCN1CCN(c2ncnc3sc(C(=O)Nc4ccc(C(C)C)cc4)c(C)c23)CC1,.,.,21µM*,?,.
O=C(Cc1c(F)cccc1Cl)Nc1nc2ccccc2s1,-57*,-8%,?,?,-7%
O=C(Nc1cc(S(=O)(=O)N2CCCCC2)ccc1N1CCOCC1)c1ccc(F)cc1,-3,-8%,?,-26%,-11%
O=C(NCCN1CCC(n2c(=O)[nH]c3ccccc32)CC1)c1ccncc1,-28,-13%,-48%,-47%,-18%
CCCc1sc(N2CCCC(C(N)=O)C2)nc1-c1ccccc1 (centres undefined),2,-4%,?,18µM*,-4%
CCN(CC)c1ccc(NC(=O)c2cccnc2)cc1,-2,-5%,?,?,-8%
CCc1c(C)nc(SCC(N)=O)c(C#N)c1C,16,-7%,-12%,-10%,-1%
CCCN(Cc1nnc(-c2cccs2)o1)C(=O)CN1C(=O)NC2(CCCCC2C)C1=O (centres undefined),-16,-1%,-3%,-2%,3%
Cc1cn(CC(=O)NCc2ccc(N(C)C)cc2)c(=O)[nH]c1=O,-18,-1%,?,-19%,2%
O=C(COc1ccccc1F)Nc1ccc(S(=O)(=O)NCc2ccco2)cc1,-2,-17%,?,18µM*,0%
CC(C)c1cnc2c(c1SCC(=O)Nc1ccc(OC(F)(F)F)cc1)c(=O)n(C)c(=O)n2C,.,.,9.2µM*,8.2µM*,.
CCOC(=O)c1ccc(N2C(=O)c3[nH]nc(-c4ccccc4)c3C2c2ccc(CC)cc2)cc1 (centres undefined),.,.,21µM*,18µM*,.
CC1(C)CC(=O)C=C(C#CC2(O)CCCCC2)C1,-108*,13µM*,7.3µM*,5.2µM*,5.2µM*
COc1ccccc1/C=C/CN1CCC(Oc2ccc(C(=O)N3CCCCC3)cc2)CC1,-57*,-16%,?,26µM*,-3%
Cc1ccc(NC(=O)CSC2=C(C#N)C(c3ccco3)C3=C(CCCC3=O)N2)cc1 (centres undefined),-52*,4%,-24%,?,-2%

# Compound activity: PubChem, National Center for Advancing Translational Sciences (NCATS)
